# Measurements: PubChem BioAssay (NCATS)
# Inconclusive results are not listed. A call without a number means that no potency is given here. A number with no mark means an inactive call. Active and inactive are the calls of the source. Calls come from the whole dose curve; as a rule, active = well fitted curve in the direction sought with a large enough effect; inconclusive = small, poorly fitted or top-dose-only effect, or another doubt; inactive = no such curve, though single readings can be large; an effect the other way counts as inactive or inconclusive.
# Tests used:
# [1] = system: CRL-7250; test: Cytotoxic Profiling of Annotated Libraries Using Quantitative High-Throughput Screening (AID 1296008); details: Five cell lines viability, CellTiter-Glo ATP luminescence, 48-72 h; max response: active compounds read low; note: nearly all actives have a fitted effect of over 60% in size
# How it was run: (§1)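 Cytotoxicity was measured as CellTiter-Glo ATP luminescence, read after 10 min at room temperature. Compound treatment of the cells lasted 48 or 72 hr at 37 degrees Celsius in a qHTS format.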
# [2] = system: HaCat; test: as above; details: Five cell lines viability, CellTiter-Glo ATP luminescence, 48-72 h; max response: active compounds read low
# How it was run: as §1
# [3] = system: KB-3-1; test: as above; details: Five cell lines viability, CellTiter-Glo ATP luminescence, 48-72 h; max response: active compounds read low
# How it was run: as §1
# [4] = system: NIH3T3; test: as above; details: Five cell lines viability, CellTiter-Glo ATP luminescence, 48-72 h; max response: active compounds read low
# How it was run: as §1
# [5] = system: NIH3T3; test: qHTS assay to identify novel small-molecules to repurpose for Merkel cell carcinoma treatment (AID 1296009); details: MCC and control cell lines, CellTiter-Glo viability, 72 h; series mostly up to 44.8 µM; note: nearly all actives have a fitted effect of over 60% in size
# How it was run: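 Cell viability measured by CellTiter-Glo following 72 hr compound treatment at 37 degree celsius, with NPC and MIPE libraries tested in 8- and 11-point concentration series.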
# [6] = system: C33A; test: Primary qHTS to identify gynecologic anti-cancer compounds using libraries of approved drugs and bioactive compounds (AID 1345084); details: Gynecologic cancer cell panel viability, ATPlite luminescence, 48 h; series mostly up to 57.5 µM; note: nearly all actives have a fitted effect of over 55% in size; note: potency is the fitted concentration of half-maximal effect
# How it was run: (§2)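 48 h compound exposure at 37 C, 5% CO2; five-point qHTS. ATPlite luminescence readout of cell ATP.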
# [7] = system: CASKI; test: as above; details: Gynecologic cancer cell panel viability, ATPlite luminescence, 48 h; series mostly up to 57.5 µM
# How it was run: as §2
# [8] = system: Es-2; test: as above; details: Gynecologic cancer cell panel viability, ATPlite luminescence, 48 h; series mostly up to 57.5 µM
# How it was run: as §2
# [9] = system: HeLa; test: as above; details: Gynecologic cancer cell panel viability, ATPlite luminescence, 48 h; series mostly up to 57.5 µM
# How it was run: as §2
# [10] = system: Hek293T; test: as above; details: Gynecologic cancer cell panel viability, ATPlite luminescence, 48 h, control line for the selectivity index; series mostly up to 57.5 µM
# How it was run: as §2
# [11] = system: JEG-3; test: as above; details: Gynecologic cancer cell panel viability, ATPlite luminescence, 48 h; series mostly up to 57.5 µM
# How it was run: as §2
# [12] = system: PA-1; test: as above; details: Gynecologic cancer cell panel viability, ATPlite luminescence, 48 h; series mostly up to 57.5 µM
# How it was run: as §2
# [13] = system: CAOV3; test: as above; details: Gynecologic cancer cell panel viability, ATPlite luminescence, 48 h; series mostly up to 57.5 µM
# How it was run: as §2
# [14] = system: OV90; test: as above; details: Gynecologic cancer cell panel viability, ATPlite luminescence, 48 h; series mostly up to 57.5 µM
# How it was run: as §2
# [15] = system: SKOV3; test: as above; details: Gynecologic cancer cell panel viability, ATPlite luminescence, 48 h; series mostly up to 57.5 µM
# How it was run: as §2
SMILES,max response [1],max response [2],max response [3],outcome [4],Potency [5],Potency [6],Potency [7],Potency [8],Potency [9],Potency [10],Potency [11],Potency [12],outcome [1],Potency [13],Potency [14],Potency [15],max response [4],outcome [3]
CC(=O)NCc1cccc(OC[C@@H](O)CNCCc2ccc(NS(=O)(=O)c3ccccc3)cc2)c1,-6.68%,-3.13%,-5.62%,inactive,inactive,inactive,inactive,inactive,inactive,inactive,inactive,inactive,,,,,,
Cn1nc(C(C)(C)C)cc1C(=O)N[C@@H](Cc1cccc(Cl)c1)C(=O)NCC#N,,-0.262%,0.545%,inactive,inactive,inactive,inactive,inactive,inactive,inactive,inactive,inactive,inactive,inactive,inactive,,,
O=C(N[C@H]1CCN(C(=O)c2cc(C(F)(F)F)cc(C(F)(F)F)c2)[C@H](Cc2ccc(Cl)cc2)C1)c1ccnc2ccccc12,0.275%,-2.45%,-7.03%,inactive,inactive,inactive,inactive,inactive,inactive,inactive,inactive,inactive,,inactive,inactive,inactive,,
CN(C)S(=O)(=O)c1ccc(NC(=S)N2CCC(C(O)(c3ccccc3)c3ccccc3)CC2)cc1,,3.08%,-18.9%,inactive,inactive,inactive,inactive,inactive,inactive,inactive,inactive,inactive,inactive,inactive,inactive,inactive,,
COc1ccccc1N1CCN(CC(C(=O)NC(C)(C)C)c2ccccc2)CC1 (stereo unspecified),,-3.82%,7.33%,inactive,inactive,,inactive,inactive,inactive,inactive,inactive,inactive,inactive,inactive,inactive,inactive,,
COc1cc(/C=N\NC(=O)c2ccc3c(c2)OCO3)ccc1OCc1ccccc1,3.71%,-3.21%,-9.36%,,,inactive,inactive,inactive,inactive,inactive,inactive,,,inactive,,,0.687%,
COC(=O)CC[C@@H](C)C1CCC2C3CCC4C[C@H](OC(C)=O)CCC4(C)C3C[C@H](O)C21C (stereo partly specified),-0.684%,-5.91%,9.49%,inactive,inactive,inactive,inactive,inactive,inactive,inactive,inactive,inactive,,inactive,inactive,inactive,,
COc1ccccc1-c1ccc(-c2cn(C(=O)N3CCCCC3Cc3ccccc3)nn2)cc1 (stereo unspecified),,-29.9%,1.87%,inactive,inactive,inactive,inactive,inactive,,,inactive,,inactive,inactive,,inactive,,
Nc1c(S(=O)(=O)c2ccccc2)c2nc3ccccc3nc2n1-c1ccc(F)cc1,2.31%,-0.67%,9.53%,inactive,inactive,inactive,inactive,inactive,inactive,inactive,inactive,inactive,,inactive,inactive,,,
Nc1nc2c(nc(Br)n2[C@@H]2O[C@@H]3COP(=O)(O)O[C@H]3[C@H]2O)c(=O)[nH]1,-4.64%,-8.41%,,inactive,inactive,inactive,inactive,inactive,inactive,inactive,inactive,inactive,,inactive,inactive,,,inactive
CCC(C)C(=O)OC12C(OC(C)=O)C(C)C3(O)C(C=C(CO)CC4(O)C(=O)C(C)=CC43)C1C2(C)C (stereo unspecified),-7.79%,-11.4%,,inactive,inactive,,inactive,0.316 µM (active),inactive,inactive,inactive,,,inactive,,inactive,,inactive
C=CC(C)(C)c1[nH]c2ccccc2c1C[C@@H]1NC(=O)[C@H](C)NC1=O,-22.2%,1.83%,3.23%,inactive,inactive,inactive,inactive,inactive,inactive,inactive,inactive,inactive,,,inactive,inactive,,
O=C(c1ccccn1)N(Cc1cccs1)C1(C(=O)NC2CCCCC2)CCCCC1,-5.83%,-24.4%,7.82%,inactive,inactive,inactive,inactive,inactive,inactive,inactive,inactive,inactive,,inactive,inactive,inactive,,
CC#C[C@@H](CC(=O)O)c1ccc(OCc2ccc(CN3CCC4(C=Cc5ccccc54)CC3)s2)cc1,,1.71%,-9.33%,inactive,inactive,inactive,inactive,inactive,inactive,inactive,inactive,inactive,inactive,inactive,inactive,inactive,,
